Common to all, as to test: log2 fold change, soluble protein after heating vs DMSO (PISA); higher = thermal stabilisation; K562 cells, 10 uM, 30 min; active = over 0.2 and 3.5 SD of the protein, either way, in both replicates (recomputed)
Compound in test [1]: CC[C@@H]1C(=O)N(C)c2cnc(Nc3ccc(C(=O)NC4CCN(C)CC4)cc3OC)nc2N1C1CCCC1
The procedure, abridged:
(§1)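 Quantification of soluble protein used TMTpro 16plex LC-MS/MS, with channel sums equalised. Samples were the supernatant after 21,000xg for 90 min of pooled aliquots from K562 cells (2×10^6 cells/mL) treated with 10 μM compound for 30 min, heated for 3 min over 48°C-58°C, and extracted in PBS with 0.5% NP-40 at 4°C. Values, from duplicates, describe thermal stability against control samples on a log2 fold-change scale.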

Compound in the next test: CC[C@@H]1C(=O)N(C)c2cnc(Nc3ccc(C(=O)N[C@H]4CC[C@H](N5CCN(CC6CC6)CC5)CC4)cc3OC)nc2N1C(C)C [volasertib]
The procedure, abridged:
as §1

Compound in test [2]: CC[C@H](C)N1C=C(C2=C(C=C(C=C21)C3=CN=C(C=C3)N4CCNCC4)C(=O)NCC5=C(C=C(NC5=O)C)C)C
The procedure, abridged: as §1

Compound in a further test: CC[C@H](C)[C@@H](C(=O)N[C@@H]([C@@H](C)O)C(=O)N[C@@H](CC(C)C)C(=O)[C@]1(CO1)C)NC(=O)[C@H]([C@@H](C)CC)N(C)C(=O)C [epoxomicin]
An outline of the steps:
as §1

Compound in test [3]: CCn1c(C(=O)N(C2CC2)C2CC2)cc2c3c(ncn3C)c(Nc3cc(C)n(C)n3)nc21
The procedure, abridged:
as §1

Compound in test [4]: CCn1cc(-c2ccnc3[nH]c(-c4cccc(CN(C)C)c4)cc23)c(-c2ccc(NC(=O)N(C)C)cc2)n1
The procedure, abridged: as §1

Compound in test [5]: CN(C)CC(=O)Nc1ccc2[nH]c(=O)c3ccccc3c2c1
An outline of the steps:
as §1

Compound in the next test: CN(CCOC1=CC=C(C=C1)C[C@H]2C(=O)NC(=O)S2)C3=CC=CC=N3 (racemic) [rosiglitazone]
An outline of the steps: as §1

Compound in test [6]: CN1C2=C(C3=C1C(=O)N(N=C3)CC4=CC(=CC=C4)N)SC(=C2)S(=O)C
An outline of the steps:
as §1

Compound in test [7]: CN1CCC(CNc2ccc3ncc(-c4cccc(OC(F)(F)F)c4)n3n2)CC1
The procedure, abridged:
as §1

Compound in another test: CN1CCN(CCOc2cc(OC3CCOCC3)c3c(Nc4c(Cl)ccc5c4OCO5)ncnc3c2)CC1 [saracatinib]
The procedure, abridged: as §1

Compound in another test: CN1CCN(c2nc(C3=C(c4c[nH]c5ccccc45)C(=O)NC3=O)c3ccccc3n2)CC1 [sotrastaurin]
An outline of the steps: as §1

Compound in the next test: CN1CC[C@H](c2c(O)cc(O)c3c(=O)cc(-c4ccccc4Cl)oc23)[C@H](O)C1 [alvocidib]
An outline of the steps:
as §1

Compound in another test: CN1CCc2c(c3ccccc3n2Cc2ccc(C(=O)NO)cc2)C1 [Tubastatin A]
The procedure, abridged: as §1

Compound in test [8]: CNC(=O)C1=CC=CC=C1NC2=NC(=NC=C2Cl)NC3=C(C=C(C=C3)N4CCOCC4)OC
The procedure, abridged:
as §1

Compound in a further test: CNC(=O)c1ccc(Nc2ncc(C(F)(F)F)c(NCc3nccnc3N(C)S(C)(=O)=O)n2)cc1 [defactinib]
An outline of the steps:
as §1

Compound in a further test: CNCc1ccc(-c2[nH]c3cc(F)cc4c3c2CCNC4=O)cc1 [rucaparib]
An outline of the steps:
as §1

Compound in test [9]: CNc1nc(-c2ccc3c(N)n[nH]c3c2)cc(N2C[C@@H](C(=O)NC3CCCCC3)CC[C@H]2C)n1
An outline of the steps:
as §1

Compound in a further test: COC(=O)N[C@@H](C)CNc1nccc(-c2cn(C(C)C)nc2-c2cc(Cl)cc(NS(C)(=O)=O)c2F)n1 [encorafenib]
An outline of the steps:
as §1

Compound in test [10]: COC(=O)[C@H](CCSC)NC(=O)C1=C(C=C(C=C1)NC[C@H](CS)N)C2=CC=CC=C2
The procedure, abridged:
as §1

About 7,900 targets were measured; listed, in parts, are those with a hit and a random draw of the rest. About 0.6% of all pairs of compound and target were hits. A number with no mark means an inactive call.

Chain of UniProt P54803 (P54803 whole entry, looked up): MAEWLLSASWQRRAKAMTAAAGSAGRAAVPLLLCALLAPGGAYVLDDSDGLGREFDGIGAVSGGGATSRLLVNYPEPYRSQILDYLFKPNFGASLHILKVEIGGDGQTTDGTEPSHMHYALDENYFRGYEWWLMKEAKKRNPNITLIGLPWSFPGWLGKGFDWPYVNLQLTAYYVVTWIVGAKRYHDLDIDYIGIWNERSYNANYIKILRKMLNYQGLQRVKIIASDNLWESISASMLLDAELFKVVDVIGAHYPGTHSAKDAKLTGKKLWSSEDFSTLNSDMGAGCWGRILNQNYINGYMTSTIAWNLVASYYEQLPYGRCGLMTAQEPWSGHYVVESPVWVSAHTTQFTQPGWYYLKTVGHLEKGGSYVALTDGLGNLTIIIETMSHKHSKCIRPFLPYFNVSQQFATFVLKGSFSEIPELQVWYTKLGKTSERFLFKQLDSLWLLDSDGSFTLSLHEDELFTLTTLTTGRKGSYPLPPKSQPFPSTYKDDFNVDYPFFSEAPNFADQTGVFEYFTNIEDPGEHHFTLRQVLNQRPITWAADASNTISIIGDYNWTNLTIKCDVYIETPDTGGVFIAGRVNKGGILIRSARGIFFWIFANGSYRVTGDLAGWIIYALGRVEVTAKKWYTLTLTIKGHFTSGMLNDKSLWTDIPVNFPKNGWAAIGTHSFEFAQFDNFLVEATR
Chain of UniProt P55795 (P55795 whole entry, looked up): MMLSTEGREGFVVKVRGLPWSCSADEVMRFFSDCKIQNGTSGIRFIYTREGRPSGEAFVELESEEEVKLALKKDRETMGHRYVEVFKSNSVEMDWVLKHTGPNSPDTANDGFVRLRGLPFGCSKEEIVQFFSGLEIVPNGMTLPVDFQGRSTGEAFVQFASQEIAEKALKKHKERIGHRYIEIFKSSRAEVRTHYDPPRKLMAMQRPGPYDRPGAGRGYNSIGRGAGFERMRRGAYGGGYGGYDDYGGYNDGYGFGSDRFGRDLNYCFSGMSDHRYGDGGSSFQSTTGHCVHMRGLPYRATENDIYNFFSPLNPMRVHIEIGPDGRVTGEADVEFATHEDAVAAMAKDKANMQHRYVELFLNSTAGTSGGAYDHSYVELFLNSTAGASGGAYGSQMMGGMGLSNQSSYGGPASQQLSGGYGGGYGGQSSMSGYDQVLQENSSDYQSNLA
Chain of UniProt P36915 (P36915 whole entry, looked up): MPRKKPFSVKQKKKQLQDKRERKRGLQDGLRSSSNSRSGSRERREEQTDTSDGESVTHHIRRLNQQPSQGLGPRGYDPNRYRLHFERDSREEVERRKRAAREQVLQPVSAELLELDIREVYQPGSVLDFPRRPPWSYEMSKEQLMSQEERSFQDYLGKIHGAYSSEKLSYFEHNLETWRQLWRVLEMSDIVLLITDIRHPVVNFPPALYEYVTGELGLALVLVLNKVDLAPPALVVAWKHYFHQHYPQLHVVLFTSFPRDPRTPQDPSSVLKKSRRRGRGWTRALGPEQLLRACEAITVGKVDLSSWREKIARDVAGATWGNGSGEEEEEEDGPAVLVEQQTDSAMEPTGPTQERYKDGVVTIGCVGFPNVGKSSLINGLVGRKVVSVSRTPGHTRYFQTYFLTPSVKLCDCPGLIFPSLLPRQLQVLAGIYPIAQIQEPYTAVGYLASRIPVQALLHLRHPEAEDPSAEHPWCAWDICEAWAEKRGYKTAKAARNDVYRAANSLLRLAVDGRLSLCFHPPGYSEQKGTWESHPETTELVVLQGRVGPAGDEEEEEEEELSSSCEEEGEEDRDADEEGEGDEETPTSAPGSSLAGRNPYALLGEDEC
Chain of UniProt Q92522 (Q92522 whole entry, looked up): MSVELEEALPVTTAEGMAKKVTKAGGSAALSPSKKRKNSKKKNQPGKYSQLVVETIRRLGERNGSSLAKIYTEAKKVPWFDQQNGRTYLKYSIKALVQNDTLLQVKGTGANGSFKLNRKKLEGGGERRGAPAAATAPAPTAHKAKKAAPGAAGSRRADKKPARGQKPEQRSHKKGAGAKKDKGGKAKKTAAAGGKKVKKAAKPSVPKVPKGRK
Chain of UniProt Q12894 (Q12894 whole entry, looked up): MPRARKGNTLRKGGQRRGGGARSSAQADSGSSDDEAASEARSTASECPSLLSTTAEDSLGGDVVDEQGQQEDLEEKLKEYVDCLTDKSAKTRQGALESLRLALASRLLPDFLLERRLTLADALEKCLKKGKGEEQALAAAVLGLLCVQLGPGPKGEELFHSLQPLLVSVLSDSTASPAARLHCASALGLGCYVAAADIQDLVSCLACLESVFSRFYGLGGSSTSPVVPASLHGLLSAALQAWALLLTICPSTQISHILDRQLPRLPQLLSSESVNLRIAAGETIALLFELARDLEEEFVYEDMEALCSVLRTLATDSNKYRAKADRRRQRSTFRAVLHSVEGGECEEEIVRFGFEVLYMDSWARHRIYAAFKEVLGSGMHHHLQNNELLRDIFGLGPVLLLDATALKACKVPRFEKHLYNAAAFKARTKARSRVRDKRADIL

As for GALC (UniProt P54803), the log2 fold change in test [1] is -0.275 (active); with volasertib it was -0.959 (active); in test [2] it was -0.009; with epoxomicin it was 0.042; in [3] it was 0.012; in test [4] it was 0.096. For the same target, the log2 fold change was 0.01 in test [5]; -0.006 with rosiglitazone; -0.011 in test [6]; -0.403 (active) in test [7]; 0.033 in the test with saracatinib; 0.047 in the test with sotrastaurin. Moreover, the log2 fold change with alvocidib is -0.03; with Tubastatin A, -0.028; in test [8], -0.003; with defactinib, 0.017; with rucaparib it was -0.091; in test [9], -0.015. The log2 fold change in the test with encorafenib was 0.024; in [10], -0.005.

On to HSPA8 (UniProt E9PK54), for which the log2 fold change in test [1] is 0.041; in the test with volasertib, 0.213; in test [2], -0.003; with epoxomicin, -0.252; in [3], 0.03; in test [4] it was 0.131. The log2 fold change in test [5] was -0.06; with rosiglitazone, 0.042; in test [6], 0.11; in [7], 0.128; with saracatinib it was -0.058; with sotrastaurin, -0.054. The log2 fold change with alvocidib is 0.332; with Tubastatin A it was -0.003; in test [8] it was 0.072; in the test with defactinib, -0.012; with rucaparib, -0.287; in [9] it was -0.033. In addition, the log2 fold change in the test with encorafenib is 0.051; in test [10], 0.048.

In the case of GNL1 (UniProt P36915), the log2 fold change in test [1] was -0.095; with volasertib, -0.229 (active); in test [2] it was 0.027; in the test with epoxomicin it was 0.008; in test [3], -0.006; in [4], -0.1. Further, the log2 fold change was 0.024 in [5]; 0.01 with rosiglitazone; -0.083 in test [6]; -0.053 in test [7]; 0.013 with saracatinib; 0.013 with sotrastaurin. The log2 fold change with alvocidib is -0.038; with Tubastatin A, 0.018; in test [8], 0.009; with defactinib it was 0.023; in the test with rucaparib, -0.039; in [9], 0.016. Moreover, the log2 fold change with encorafenib is 0.021; in [10], -0.011.

On to IFRD2 isoform 2 (UniProt Q12894), for which the log2 fold change was 0.084 in test [1]; 0.045 with volasertib; -0.261 in test [2]; -0.02 in the test with epoxomicin; 0 in test [3]; 0.029 in test [4]. Further, the log2 fold change in [5] was -0.319; with rosiglitazone, 0.225; in [6], -0.023; in test [7] it was 0.196; with saracatinib, 0.126; with sotrastaurin it was 0.31. Further, the log2 fold change is -0.017 with alvocidib; -0.272 with Tubastatin A; 0.022 in [8]; 0.16 with defactinib; -0.549 (active) with rucaparib; -0.095 in test [9]. Further, the log2 fold change in the test with encorafenib was -0.031; in [10], 0.026.

As for HNRNPH2 (UniProt P55795), the log2 fold change in test [1] was -0.119; in the test with volasertib, -0.667 (active); in [2], 0.073; with epoxomicin, -0.004; in test [3], -0.202; in test [4] it was 0. Moreover, the log2 fold change in [5] is 0.069; with rosiglitazone, 0.038; in test [6] it was 0.087; in test [7], -0.06; with saracatinib, -0.065; in the test with sotrastaurin, -0.081. In addition, the log2 fold change in the test with alvocidib was -0.106; with Tubastatin A, 0.101; in test [8], -0.079; with defactinib, -0.173; in the test with rucaparib, 0.002; in [9], -0.001. Also, the log2 fold change was 0.02 in the test with encorafenib and -0.068 in test [10].

On to H1FX (UniProt Q92522), for which the log2 fold change in test [1] was 0.166; with volasertib it was 0.415; in test [2], -0.003; in the test with epoxomicin, -0.201; in test [3], -0.026; in test [4], 0.041. Also, the log2 fold change in [5] was -0.115; in the test with rosiglitazone, -0.156; in test [6], 0.287; in test [7], 0.129; with saracatinib, -0.054; with sotrastaurin, -0.237. The log2 fold change is 0.381 with alvocidib; 0.093 with Tubastatin A; 0.041 in test [8]; 0.336 with defactinib; 0.219 with rucaparib; 0.102 in test [9]. The log2 fold change was 0.121 in the test with encorafenib and 0.013 in [10].

The values are drawn from the supplement of paper PMC10849652.
